Measurements published in PubChem BioAssay (NCATS).
Results filed as inconclusive are left out. Active and inactive are the calls of the source. The call rests on the fitted dose curve; in most records, active means well fitted cell-killing curve with a large enough effect; inconclusive means small, poorly fitted or top-dose-only effect, or effect the other way; inactive means flat fitted curve, though single readings scatter.

Assays:
Test in all cases: Primary qHTS to identify gynecologic anti-cancer compounds using libraries of approved drugs and bioactive compounds (AID 1345084); further: nearly all actives have a fitted effect of over 55% in size
C33A = details: Gynecologic cancer cell panel viability, ATPlite luminescence, 48 h; series mostly up to 57.5 µM
Summary of the method: (§1)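 Cell viability after 48 h drug treatment, ATPlite luminescence readout; five doses.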

CAOV3 = details: Gynecologic cancer cell panel viability, ATPlite luminescence, 48 h; series mostly up to 57.5 µM
Summary of the method: as §1

CASKI = details: Gynecologic cancer cell panel viability, ATPlite luminescence, 48 h; series mostly up to 57.5 µM
Summary of the method: as §1

Es-2 = details: Gynecologic cancer cell panel viability, ATPlite luminescence, 48 h; series mostly up to 57.5 µM
Summary of the method: as §1

HeLa = details: Gynecologic cancer cell panel viability, ATPlite luminescence, 48 h; series mostly up to 57.5 µM
Summary of the method: as §1

Hek293T = details: Gynecologic cancer cell panel viability, ATPlite luminescence, 48 h, control line for the selectivity index; series mostly up to 57.5 µM
Summary of the method: as §1

JEG-3 = details: Gynecologic cancer cell panel viability, ATPlite luminescence, 48 h; series mostly up to 57.5 µM
Summary of the method: as §1

OV90 = details: Gynecologic cancer cell panel viability, ATPlite luminescence, 48 h; series mostly up to 57.5 µM
Summary of the method: as §1

PA-1 = details: Gynecologic cancer cell panel viability, ATPlite luminescence, 48 h; series mostly up to 57.5 µM
Summary of the method: as §1

SKOV3 = details: Gynecologic cancer cell panel viability, ATPlite luminescence, 48 h; series mostly up to 57.5 µM
Summary of the method: as §1

Tov-21-G = details: Gynecologic cancer cell panel viability, ATPlite luminescence, 48 h; series mostly up to 57.5 µM
Summary of the method: as §1

Tov112D = details: Gynecologic cancer cell panel viability, ATPlite luminescence, 48 h; series mostly up to 57.5 µM
Summary of the method: as §1
On the % scale 0 is the no-effect control and ±100 the full control effect.

CCC1CC2C(C)=CC3CCCCC3C2(C)C2(OC(=O)C(C)(O)OC2=O)O1 (configuration not stated)
inactive: Potency (C33A) | Potency (CAOV3) | Potency (CASKI) | Potency (Es-2) | Potency (HeLa) | Potency (Hek293T) | Potency (JEG-3) | Potency (OV90) | Potency (PA-1) | Potency (SKOV3) | Potency (Tov-21-G) | Potency (Tov112D)

COc1cccc2c1CCC[C@H]2CN(C)CCc1ccc2ccoc2c1
inactive: Potency (C33A) | Potency (CAOV3) | Potency (CASKI) | Potency (Es-2) | Potency (HeLa) | Potency (Hek293T) | Potency (JEG-3) | Potency (OV90) | Potency (PA-1) | Potency (SKOV3) | Potency (Tov-21-G) | Potency (Tov112D)

CC(=O)O[C@H]1[C@H](Oc2ccccc2COC(=O)C2(O)C=CCCC2=O)O[C@H](CO)[C@@H](O)[C@@H]1O (some centres not stated)
inactive: Potency (C33A) | Potency (CAOV3) | Potency (CASKI) | Potency (Es-2) | Potency (HeLa) | Potency (Hek293T) | Potency (JEG-3) | Potency (OV90) | Potency (PA-1) | Potency (SKOV3) | Potency (Tov-21-G) | Potency (Tov112D)

CC1(C)C(=O)N2c3ccccc3[C@]3(CC(n4cnc5ccccc5c4=O)C(=O)O3)[C@H]2N1O (some centres not stated)
inactive: Potency (C33A) | Potency (CAOV3) | Potency (CASKI) | Potency (Es-2) | Potency (HeLa) | Potency (Hek293T) | Potency (JEG-3) | Potency (OV90) | Potency (PA-1) | Potency (SKOV3) | Potency (Tov-21-G) | Potency (Tov112D)

C/C(=C\CO)CC/C=C(\C)C(=O)O[C@H]1[C@H](OC2OC=C(C(=O)O)C3CCC(C)(O)C23)O[C@H](CO)[C@@H](O)[C@@H]1O (some centres not stated)
inactive: Potency (C33A) | Potency (CAOV3) | Potency (CASKI) | Potency (Es-2) | Potency (HeLa) | Potency (Hek293T) | Potency (JEG-3) | Potency (OV90) | Potency (PA-1) | Potency (SKOV3) | Potency (Tov-21-G) | Potency (Tov112D)

CC1(C)CC2C3=CCC4C5(C)CCC(OC6OC(CO)C(O)C(OC7OC(CO)C(O)C(OC8OC(CO)C(O)C(OC9OC(COC%10OC(CO)C(O)C(O)C%10O)C(O)C(O)C9O)C8O)C7O)C6O)C(C)(C)C5CCC4(C)C3(C)CCC2(C(=O)O)CC1O (configuration not stated)
inactive: activity change, negative = cytotoxicity (C33A) 6.53% [at 6.55 µM] | activity change, negative = cytotoxicity (CAOV3) 3.47% [at 6.55 µM] | activity change, negative = cytotoxicity (CASKI) -0.0614% [at 6.55 µM] | activity change, negative = cytotoxicity (Es-2) 1.92% [at 6.55 µM] | activity change, negative = cytotoxicity (HeLa) -11.1% [at 6.55 µM] | activity change, negative = cytotoxicity (Hek293T) -9.53% [at 6.55 µM] | activity change, negative = cytotoxicity (JEG-3) 6.92% [at 6.55 µM] | activity change, negative = cytotoxicity (OV90) 0.668% [at 6.55 µM] | activity change, negative = cytotoxicity (PA-1) 1.44% [at 6.55 µM] | activity change, negative = cytotoxicity (SKOV3) 0% [at 6.55 µM] | activity change, negative = cytotoxicity (Tov-21-G) -2.7% [at 6.55 µM] | activity change, negative = cytotoxicity (Tov112D) 1.66% [at 6.55 µM]
